This is an account of results in paper PMC13083723 (Patterns, 2026).

The structures appear in SMILES notation. About 190 (3.5%) of roughly 5,400 compounds showed an effect of 50% or more. The sample holds strong results, similar compounds and a random draw of the others, so the mix is not that of the screen. Starred links: 1 amine or outer side, 2 acyl side, 3 side chain; linkers in the order of their positions; H or OH if unused. Positions of bridges follow the written chain, without caps; N, C: chain ends. Non-standard residues stand in square brackets, D forms with d. Residues, ends and D or L forms follow the SMILES beside them. *: point of attachment. X5 = NC1=N[C@@H](O)C[C@H]([C@H](N[*:1])C(=O)[*:2])N1; ΔAla(Z-3-ureido) = NC(=O)N/C=C(\N)C(=O)O; β3hOrn = NCCC[C@H](N)CC(=O)*; Dap = NC[C@H](N)C(=O)O

The test deals with Vero-E6. Put plainly: primary screen, phospholipidosis by LipidTOX staining; higher = more effect of the substance. Particulars: 10 µM. Summed up: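 Single-concentration screen at 10 μM, with DMSO 0.1 v/v % and amiodarone 10 μM as controls. Read-out is LipidTOX Red phospholipid staining, which tolerates aldehyde fixation, in Vero-E6 cells.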
Regarding `NC(N)=NCCNS(=O)(=O)c1cccc2cnccc12`, the result_ITMP is reported as -3.17%.

Consider `C[C@]12CCC(=O)C=C1CCC1C2[C@@H](O)C[C@@]2(C)C1CC[C@]2(O)C(=O)COC(=O)CCC(=O)O` (some centres unmarked), for which the result_ITMP is -1.39%.

Take `O=S(=O)([O-])c1ccc(O)cc1`: the result_ITMP is recorded as -0.61%.

With `COCc1nc2c(=O)n(C)c(=O)n(CC(C)C)c2[nH]1`, the result_ITMP came out at -0.95%.

Regarding `O=P([O-])(O)C(Cl)(Cl)P(=O)([O-])O`, the result_ITMP is listed as -2.27%.

Take `CC(=O)CC(=O)[O-]`: the result_ITMP is given as 1.77%.

As for `C=CC(=O)N1CCC(Oc2cc3c(Nc4ccc(Cl)c(Cl)c4F)ncnc3cc2OC)CC1`, the result_ITMP was 35.1%.

As for `Clc1ccc(C(OCCN2CCCCC2)c2ccccc2)cc1` (centres unmarked), the result_ITMP came to 63.9%.

In the case of `Cc1c(Cl)cccc1S(=O)(=O)Nc1nc(NCCc2ccccc2)nc2c1CN(Cc1ccccc1)CC2`, the result_ITMP was -0.11%.

On to `Cc1cc(-c2cc(O)ccc2Cl)cc2nnc(Nc3ccc(OCCN4CCCC4)cc3)nc12`, for which the result_ITMP is reported as -2.38%.

Regarding `CCCC1(CCC)CCC2(CCN(CCCN(CC)CC)C2)CC1`, the result_ITMP stood at 109%.

For the compound `CC(C)(C)CCN1C[C@@H]2[C@@H](CNC(=O)c3cc(Cl)cc(Cl)c3)[C@@H]2C1`, the result_ITMP is listed as 20.6%.

As for `Cn1cnc2nc(O)nc(O)c21`, the result_ITMP came to 0.82%.

With `CCN(CCCc1ccccc1)CCCc1ccccc1`, the result_ITMP came to 58.9%.

As for `CC/C(=C(\c1ccc(O)cc1)c1ccc(OCCN(C)C)cc1)c1ccccc1`, the result_ITMP was determined as 20.4%.

Turning to `CN1CCC(=C2c3ccccc3CCc3sccc32)CC1`, the result_ITMP came to 42.6%.

Consider `O=C(NC1CCN(CCc2c[nH]c3ccccc23)CC1)c1ccccc1`, for which the result_ITMP is 6.62%.

Turning to `CC1(C)CC[C@]2(C(=O)O)CC[C@]3(C)[C@H](C(=O)C=C4[C@@]5(C)C=C(C#N)C(=O)C(C)(C)[C@@H]5CC[C@]43C)[C@@H]2C1`, the result_ITMP is reported as -1.94%.

Turning to `NCCC[C@H](N)CC(=O)N[C@H]1CNC(=O)[C@H]([C@H]2C[C@H](O)N=C(N)N2)NC(=O)/C(=C/NC(N)=O)NC(=O)[C@H](CO)NC(=O)[C@H](CO)NC1=O` (β3hOrn-[Dap]SS[ΔAla(Z-3-ureido)][X5]; lactam 1-C), the result_ITMP was -3.72%.

On to `C[C@]12CCC(=O)C=C1CC[C@@H]1[C@@H]2[C@@H](O)C[C@]2(C)C(=O)CC[C@@H]12`, for which the result_ITMP was found to be -4.8%.

Take `Cc1ccc(C)c(Oc2ccncc2C(=O)N2CCN(C3CC3)c3ccccc32)c1`: the result_ITMP is given as -4.61%.

`OC[C@H]1O[C@@H](O[C@@H]2[C@H](O)[C@@H](O)[C@H](O[C@H]3[C@H](O)[C@@H](O)C(O)O[C@@H]3CO)O[C@@H]2CO)[C@H](O)[C@@H](O)[C@H]1O` (some centres unmarked): the result_ITMP is 3.95%.

Take `CN(C)CC[C@@H](c1ccc(Cl)cc1)c1ccccn1` [R4A_0004036_001 / SPE_K39462424]: the result_ITMP is 22.6%.

For `Cc1ccc(C(=O)Nc2ccc(CN3CCN(C)CC3)c(C(F)(F)F)c2)cc1C#Cc1cnc2cccnn12`, the result_ITMP is recorded as 11.4%.

`CCCC(CCC)C(=O)NCc1ccc2c(cnn2-c2ccccc2OC)c1`: the result_ITMP is 0.82%.

On to `O=C(CCCN1CCC2(CC1)C(=O)NCN2c1ccccc1)c1ccc(F)cc1`, for which the result_ITMP came out at 20.3%.

Turning to `O=C(CN1C2=NCCN2c2ccccc21)c1ccc(-c2ccccc2)cc1`, the result_ITMP came to 53.9%.

For `O=S(=O)(OC[C@H]1O[C@@](COS(=O)(=O)[O][Al]([OH])[OH])(O[C@H]2O[C@H](COS(=O)(=O)[O][Al]([OH])[OH])[C@@H](OS(=O)(=O)[O][Al]([OH])[OH])[C@H](OS(=O)(=O)[O][Al]([OH])[OH])[C@H]2OS(=O)(=O)[O][Al]([OH])[OH])[C@@H](OS(=O)(=O)[O][Al]([OH])[OH])[C@@H]1OS(=O)(=O)[O][Al]([OH])[OH])[O][Al]([OH])[OH]`, the result_ITMP was 6.9%.

For `COc1cc(N)c(Cl)cc1C(=O)NC1CN2CCC1CC2` (centres unmarked), the result_ITMP is reported as -9.6%.

In the case of `COC1C(OC(=O)NC(=O)CCl)CCC2(CO2)C1C1(C)OC1CC=C(C)C` (centres unmarked), the result_ITMP was found to be 11.3%.

As to `COc1ccccc1N1CCN(CCCCN2C(=O)c3ccccc3C2=O)CC1`, the result_ITMP is given as -0.85%.

For `COc1ccc(NC(=O)c2ccc(-c3ccc(-c4noc(C)n4)cc3C)cc2)cc1N1CCN(C)CC1`, the result_ITMP is on record as 142%.

For `C=C1CC[C@H](O)C/C1=C/C=C1\CCC[C@]2(C)[C@@H]([C@H](C)CCCC(C)(C)O)CC[C@@H]12`, the result_ITMP is listed as -0.38%.

As for `CNCCCC1(c2ccccc2)OC(C)(C)c2ccccc21` (centres unmarked), the result_ITMP was 29.5%.

For `CO[C@H]1O[C@@H]2O[C@@]3(C)CC[C@H]4[C@H](C)CC[C@@H]([C@H]1C)[C@@]24OO3`, the result_ITMP is on record as -0.98%.

For the compound `CC(N)Cc1c[nH]c2ccc(O)cc12` (centres unmarked), the result_ITMP is on record as -1.42%.

As for `c1ccc(CN(CC2=NCCN2)c2ccccc2)cc1`, the result_ITMP worked out at 16.9%.

With `COCCCOc1ccnc(CS(=O)c2nc3ccccc3[n-]2)c1C` (centres unmarked), the result_ITMP was -0.77%.

With `O=C(O)c1ccc(/C=C2\SC(=S)N(c3cccc(C(F)(F)F)c3)C2=O)cc1`, the result_ITMP amounted to 0.16%.

Consider `CN1CCN(CCCN2c3ccccc3Sc3ccc(Cl)cc32)CC1`, for which the result_ITMP was 38.9%.

For `CNCC/C=C/c1cccnc1`, the result_ITMP is -4.64%.

As to `C[C@]12C=CC(=O)N[C@@H]1CC[C@@H]1[C@@H]2CC[C@]2(C)[C@@H](C(=O)Nc3cc(C(F)(F)F)ccc3C(F)(F)F)CC[C@@H]12`, the result_ITMP was -3.63%.

For `C[C@@H](Oc1cc(-n2cnc3ccc(CN4CCN(C)CC4)cc32)sc1C(N)=O)c1ccccc1C(F)(F)F`, the result_ITMP was determined as 75.1%.

As for `NC1(c2ccc(-c3nc4ccn5c(=O)[nH]nc5c4cc3-c3ccccc3)cc2)CCC1`, the result_ITMP is 87.1%.

Turning to `CN1CCC(COc2cnc(-c3cccc(Cn4nc(-c5cccc(C#N)c5)ccc4=O)c3)nc2)CC1`, the result_ITMP is 2.15%.

Regarding `Nc1ccc(S(=O)(=O)[O-])cc1`, the result_ITMP was -6.57%.

As to `NCCCCCC(O)(P(=O)([O-])O)P(=O)(O)O`, the result_ITMP is reported as -0.14%.

In the case of `CCCn1c(=O)c2nc(C3CCCC3)[nH]c2n(CCC)c1=O`, the result_ITMP was 9.14%.

For `N=C(N)SCc1ccc(B(O)O)cc1`, the result_ITMP worked out at -0.1%.

Consider `CC(=O)O.CC(=O)O.N.NC1CCCCC1.[Cl][Pt][Cl]`, for which the result_ITMP is -1.8%.

Take `C[C@H](CCC(=O)O)[C@H]1CC[C@H]2[C@@H]3C[C@H](O)[C@@H]4C[C@H](O)CC[C@]4(C)[C@H]3CC[C@]12C`: the result_ITMP is given as 1.59%.

On to `CN1CCN(C(c2ccccc2)c2ccccc2)CC1`, for which the result_ITMP was 16.1%.

Take `COc1cc2c(cc1F)C(c1ccccc1Cl)=NC1=C(C)NNC1=N2`: the result_ITMP is -1.52%.

In the case of `C[C@@H]1CCO[C@H]2Cn3cc(C(=O)NCc4ccc(F)cc4F)c(=O)c(O)c3C(=O)N12`, the result_ITMP is listed as -4.23%.

Turning to `COc1cc(N2CCOCC2)ccc1Nc1ncc(Cl)c(Nc2ccccc2NS(C)(=O)=O)n1`, the result_ITMP worked out at 51.4%.

With `COc1ccc2cc1Oc1ccc(cc1)C[C@H]1c3c(cc4c(c3Oc3cc5c(cc3OC)CCN(C)[C@@H]5C2)OCO4)CCN1C`, the result_ITMP is reported as 57%.

`C/C=C1/[C@H]2C=C(C)C[C@]1(N)c1ccc(=O)[nH]c1C2`: the result_ITMP is listed as -2.16%.

`CN(C(=O)CN1C(=O)COc2cc(Cl)c(Cl)cc21)[C@@H](CN1CCCC1)c1ccc(-c2cccc(C(N)=O)c2)cc1`: the result_ITMP is 41.8%.

Take `O=C([O-])Cc1ccccc1Nc1c(Cl)cccc1Cl`: the result_ITMP is given as -2.2%.

Regarding `Fc1ccc(-n2cc(CCCCN3CCC4(CC3)OCc3ccccc34)c3ccccc32)cc1`, the result_ITMP is recorded as 26.9%.

Consider `CN(C)CCCOc1nn(Cc2ccccc2)c2ccccc12`, for which the result_ITMP was 51.2%.

As for `O=c1nc[nH]c2c([C@@H]3N[C@H](CO)[C@@H](O)[C@H]3O)c[nH]c12`, the result_ITMP came to -0.15%.

`Oc1ncc(F)cn1`: the result_ITMP was -8.73%.

On to `NCCCC(O)(P(=O)([O-])O)P(=O)(O)O`, for which the result_ITMP was 0.52%.

`Cn1cc(C2=C(c3cn(CCCSC(=N)N)c4ccccc34)C(=O)NC2=O)c2ccccc21`: the result_ITMP came out at 15.8%.

Consider `CN1CCN(C2=Cc3ccccc3Oc3ccc(Cl)cc32)CC1`, for which the result_ITMP was determined as 61.3%.

Turning to `N[C@@H]1[C@H]2CN(c3nc4c(cc3F)c(=O)c(C(=O)O)cn4-c3ccc(F)cc3F)C[C@@H]12`, the result_ITMP is listed as 0.39%.

In the case of `CSc1ccc2c(c1)N(CCC1CCCCN1C)c1ccccc1S2` (centres unmarked), the result_ITMP amounted to 68.1%.

Consider `CC(C)(C)C(=O)OCOC(=O)C1N2C(=O)CC2S(=O)(=O)C1(C)C` (centres unmarked), for which the result_ITMP is recorded as 3.85%.

Regarding `N[C@@H](CSS(=O)(=O)[O-])C(=O)O`, the result_ITMP is listed as -1.62%.

Regarding `COc1cc(N2CCC(N3CCN(C)CC3)CC2)ccc1Nc1ncnc(Nc2ccccc2S(=O)(=O)C(C)C)n1`, the result_ITMP is recorded as 44.8%.

`Nc1nc(S)c2nc[nH]c2n1`: the result_ITMP was 26.6%.

In the case of `CSc1ccc(C(=O)c2nc(O)[nH]c2C)cc1`, the result_ITMP was determined as -1.45%.

Take `O=C(NC1CCN(CCCCC2(C(=O)NCC(F)(F)F)c3ccccc3-c3ccccc32)CC1)c1ccccc1-c1ccc(C(F)(F)F)cc1`: the result_ITMP came to 62.5%.

With `COc1cc2c(Nc3ccc(Cl)c(Cl)c3F)ncnc2cc1OC[C@@H]1C[C@@H]2CN(C)C[C@@H]2C1`, the result_ITMP came out at 55.5%.

Consider `CC[C@H]1[C@@H](O)[C@@H]2[C@H](CC[C@]3(C)[C@@H]([C@H](C)CCC(=O)O)CC[C@@H]23)[C@@]2(C)CC[C@@H](O)C[C@@H]12`, for which the result_ITMP is listed as -0.78%.

Consider `CNCC[C@H](Oc1cccc2ccccc12)c1cccs1`, for which the result_ITMP is on record as 92.6%.
